High-throughput results (PubChem)
APP 5'UTR act – activators of APP 5'UTR luciferase reporter, primary screen, SH-SY5Y cells. SH-SY5Y APP 5'UTR luciferase reporter, luminescence; zero percent = DMSO vehicle wells. activation, % at 2 µM. actives 1% (n = 190,000). AID 1276, 2008;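 active means activation above a set limit, based on mean plus 3 SD of controls, cut at about 140% in these data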
hcDAF-12 act – H. contortus DAF-12 nuclear receptor activators, primary screen, cell-based, luminescence, HEK293, lit1-tk-luc reporter; HEK293 hcDAF-12 lit1-tk-luc reporter; 0% DMSO, 100% Δ7-dafachronic acid; activation, % at 6.8 µM; actives 1.4% (n = 370,000);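 active means activation above the mean of all tested compounds plus 3 SD, cut at about 5.5% in these data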;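 further: 100% = response to 3 µM Δ7-dafachronic acid high control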
NF-kB neuron act – activators of NF-kB expression in neurons, primary screen, cell-based, HTS; human neuronal cells, NF-kB reporter expression; hits give high values; actives 1.6% (n = 190,000); fold change at 12.5 µM; AID 1239, 2008; in the data active means fold change above about 3.3
hgDAF12 agonist – H. glycines DAF-12 receptor agonists, primary screen, cell-based, luminescence, HEK293, GAL4 fusion, UAS-luciferase. activation, % at 6.8 µM. HEK293 GAL4-hgDAF12 UAS-luciferase reporter, agonist luminescence; normalized to butyrate control. AID 687014, 2013. actives 1.8% (n = 370,000);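 active means activation above a cutoff set at the mean of all screened compounds plus 3 SD, cut at about 10% in these data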;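 further: 0% = DMSO wells and 100% = sodium butyrate wells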
ssDAF12 agonist – S. stercoralis DAF-12 nuclear receptor activators, primary screen, cell-based, luminescence, HEK293, GRIP1 co-expression, lit1-tk-luc | Nuclear hormone receptor DAF-12 (Strongyloides stercoralis) | activation, % at 6.8 µM | AID 652126, 2013 | HEK293 ssDAF-12/GRIP1 lit1-tk-luc reporter; % of 3 µM dafachronic acid response | actives 1% (n = 370,000);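 active means activation above the mean over all tested compounds plus 3 SD, cut at about 0.9% in these data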;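 further: 0% = DMSO-only wells and 100% = 3 µM delta7-dafachronic acid wells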
Starred values were filed as active, the others as inactive; / = no result given. An excerpt weighted towards active compounds, which were near 3.4% of everything screened.

SMILES	APP 5'UTR act	hcDAF-12 act	NF-kB neuron act	hgDAF12 agonist	ssDAF12 agonist
O=c1cccccc1NN=C1CCCCCC1	/	1	/	4	-1
Cn1ncc2c(NCCO)nc(Cl)nc21	/	-2	/	-2	1.5*
Cc1ccc2c(c1)C1CS(=O)(=O)N(CC(C)C)CN1C2 (stereo not drawn)	/	-2	/	0	-1
NCC(c1ccco1)c1c[nH]c2ccccc12 (stereo not drawn)	/	6.1*	/	-1	0
COC(=O)[C@]12C[C@H](CC(=O)NCC3CCCCC3)C(=O)N(Cc3ccc(Cl)cc3Cl)C1=C[C@H](C1CCCC1)O[C@@H]2C	/	-3	/	2	-1
COc1ccc2cc(-c3cccnc3)ncc2c1	/	2	/	11*	0
CCC(C)CNC(=O)c1cn(C(C)c2ccccc2)nn1 (stereo not drawn)	/	-1	/	2	-1
Cc1cnc(NC(=O)c2ccc(OCC3CCCO3)cc2)s1 (stereo not drawn)	128	5	3.9*	9	0
Nc1ccc(O)c(-c2nc3ccccc3s2)c1	22	4	2.1	7	1.2*
C/C(CC(=O)Nc1ccc(N(C)C)cc1)=N\NC(=O)c1ccccn1	115	3	1.2	8	0
CS(=O)(=O)Nc1ccc(C(=O)NCCSCc2ccccc2)cc1	2	-1	1.2	-1	-2
O=C(N/N=C/C=C\c1ccccc1[N+](=O)[O-])c1cccs1	1	-1	5.2*	3	-2
COc1ccc2c(c1)CN1C(=O)N(CC(C)C)S(=O)(=O)CC21 (stereo not drawn)	/	2	/	9	-1
COc1ccc(C(=O)Nc2cc(OC)nc(OC)n2)cc1	140*	4	7.2*	12*	0
COc1ccc(C(=O)NCCN(C)C)c2nc3ccccc3cc12	/	5.8*	/	-6	0
c1ccc2c(c1)CCc1c(-c3ccncc3)n[nH]c1-2	/	4	/	1	1.6*
COc1cccc(C(=O)Nc2ccc3[nH]c(=O)[nH]c3c2)c1OC	/	-1	/	3	0
O=C(N/N=C/CCc1ccccc1)c1ccccc1	43	1	1.3	11*	0
O=C(CCC1CCCCC1)Nc1ccccc1O	61	3	6.4*	8	-1
c1ccc(COc2ccc(OCCN3CCCCC3)cc2)cc1	9	6.0*	1.4	-1	-1
CCCC1CCC2(CC1)CCC2OC(=O)Nc1ccccc1C (stereo not drawn)	/	0	/	5	-1
Cc1cc(SCC(=O)c2ccccc2)n2nc(C)nc2n1	-13	6.2*	1.4	10	0
COc1ccc(Cl)cc1-c1cc(C(=O)Nc2ccccc2)[nH]n1	/	3	/	6	0
Cn1c(-c2ncc(F)cc2F)cc2onc(-c3c(F)cccc3Cl)c2c1=O	/	9.3*	/	10	1.3*
O[C@H](COc1cccc(Br)c1)CN1CCC(C(O)(c2ccccc2)c2ccccc2)CC1	/	-2	/	0	-2
SMILES	APP 5'UTR act	hcDAF-12 act	NF-kB neuron act	hgDAF12 agonist	ssDAF12 agonist
C(=C\c1ccccc1)/CSc1nnc(COc2ccccc2)n1Cc1ccco1	/	1	/	1	-1
CN1N=C2c3ccccc3CCCC2C1c1ccc(F)cc1 (stereo not drawn)	/	5.6*	/	2	0
C[C@H](CO)N1C[C@H](C)[C@H](CN(C)C(=O)Nc2ccc3c(c2)OCCO3)OCc2cnnn2CCCC1=O	/	-1	/	-4	0
CCOC(=O)N/N=C(\C)c1ccc(-n2cnnn2)cc1	13	2	1.2	13*	0
COC(=O)c1ccc(CSc2nc3ccccc3o2)cc1	126	2	3.8*	10	1
NC(=S)N/N=C/c1ccc(-c2ccccc2)o1	5	0	1.4	7	-1
C=CCn1c(SCC(=O)Nc2ccc(N3CCOCC3)cc2)nnc1-c1ccncc1	/	-2	/	2	-1
Cc1ccc2nsnc2c1NC(=O)c1cccc([N+](=O)[O-])c1	-3	/	0.83	/	/
O=C(Nc1ccc(Cl)cc1)c1ccc2ncsc2c1	/	1	/	7	-1
CC(C)[C@H](NC(=O)OCc1ccccc1)C(=O)OCC(=O)N1CCN(c2ccc(F)cc2)CC1	/	-3	/	-2	-2
O=C(Nc1ccccn1)c1ccccc1	/	1	/	8	-1
O=C(Nc1ccc(F)cc1)OCc1cn(Cc2ccc(C(F)(F)F)cc2)nn1	/	-3	/	-2	-1
COc1cccc(NC(=O)C2CCCN2C(=O)Nc2ccc(Cl)cc2)c1 (stereo not drawn)	/	-2	/	3	-2
CC(=O)c1sc(NC(=O)C(C)(C)C)nc1C	12	0	1.3	4	-1
CC(=O)c1ccc(OCc2cc(C(=O)NC(C)c3cnn(C)c3)no2)cc1 (stereo not drawn)	/	1	/	7	0
COc1ccc(/C=C/C(=O)OCC(=O)Nc2ncc(Cl)cc2Cl)cc1	/	2	/	0	1.1*
CN(CCOC(=O)CC1C=CCC1)C1CN(Cc2cn(Cc3ccccc3Cl)nn2)S(=O)(=O)C1 (stereo not drawn)	/	0	/	-2	-2
Cc1cccc(NC(=O)c2n[nH]c([N+](=O)[O-])c2Br)c1C	132	3	4.1*	11*	1
CCC1=NN=C(c2ccc(F)cc2)C(c2c[nH]c3ccccc23)N1O (stereo not drawn)	29	4	1.9	5	0.9*
C[C@@H]1/C=C/CC(=O)N[C@H](c2ccccc2)[C@H](C)/C=C/CC(=O)N[C@@H]1c1ccccc1	/	-1	/	-3	-1
CCOC(=O)c1c(C)[nH]c(C2=NNC(=Nc3ccccc3)SC2)c1C	10	2	1.4	2	-2
O=C(Cc1ccccc1)Nc1nonc1NC(=O)c1ccccc1	16	-2	3.7*	0	-1
COc1ccc2[nH]c3c(c2c1)CCn1c-3nc2ccccc2c1=O	184*	/	5.5*	/	/
O=C(Nc1ccc(Cl)cc1)Nc1ccccc1C(=O)N1CCCC1	/	0	/	4	-1
Cn1nccc1-c1ccc(C(=O)NCc2ccco2)c2occc12	/	1	/	13*	0
COC(=O)C1CN(CCO)CCS(=O)(=O)N1Cc1cn(Cc2ccccc2Br)nn1 (stereo not drawn)	/	0	/	5	-1
O=c1c2sc(-c3ccccc3)cc2nc2n1CCC2	125	5.8*	3.9*	13*	0.9*
CCCCCCN1CCS(=O)(=O)N(Cc2ccc(Cl)cc2)C(C(=O)OC)C1 (stereo not drawn)	/	0	/	-2	-1
COC(=O)[C@]12C[C@H](CC(=O)NCCCCc3ccccc3)C(=O)N(Cc3ccc(Cl)cc3Cl)C1=C[C@H](C1CCCC1)O[C@@H]2C	/	-1	/	0	0
CCc1cccc(NC(=O)Cn2ncn3c(cc4ccccc43)c2=O)c1	-22	6.4*	1.4	1	0
